High-throughput results: PubChem, several laboratories
AHR act: activators of human aryl hydrocarbon receptor | AID 2796 | AHR-responsive luciferase reporter cells, luminescence | 320,000 compounds, 2.5% hits | P35869 | activation, % at 5 µM; in the data active means activation above about 47%
Target sequence (P35869 whole entry, looked up): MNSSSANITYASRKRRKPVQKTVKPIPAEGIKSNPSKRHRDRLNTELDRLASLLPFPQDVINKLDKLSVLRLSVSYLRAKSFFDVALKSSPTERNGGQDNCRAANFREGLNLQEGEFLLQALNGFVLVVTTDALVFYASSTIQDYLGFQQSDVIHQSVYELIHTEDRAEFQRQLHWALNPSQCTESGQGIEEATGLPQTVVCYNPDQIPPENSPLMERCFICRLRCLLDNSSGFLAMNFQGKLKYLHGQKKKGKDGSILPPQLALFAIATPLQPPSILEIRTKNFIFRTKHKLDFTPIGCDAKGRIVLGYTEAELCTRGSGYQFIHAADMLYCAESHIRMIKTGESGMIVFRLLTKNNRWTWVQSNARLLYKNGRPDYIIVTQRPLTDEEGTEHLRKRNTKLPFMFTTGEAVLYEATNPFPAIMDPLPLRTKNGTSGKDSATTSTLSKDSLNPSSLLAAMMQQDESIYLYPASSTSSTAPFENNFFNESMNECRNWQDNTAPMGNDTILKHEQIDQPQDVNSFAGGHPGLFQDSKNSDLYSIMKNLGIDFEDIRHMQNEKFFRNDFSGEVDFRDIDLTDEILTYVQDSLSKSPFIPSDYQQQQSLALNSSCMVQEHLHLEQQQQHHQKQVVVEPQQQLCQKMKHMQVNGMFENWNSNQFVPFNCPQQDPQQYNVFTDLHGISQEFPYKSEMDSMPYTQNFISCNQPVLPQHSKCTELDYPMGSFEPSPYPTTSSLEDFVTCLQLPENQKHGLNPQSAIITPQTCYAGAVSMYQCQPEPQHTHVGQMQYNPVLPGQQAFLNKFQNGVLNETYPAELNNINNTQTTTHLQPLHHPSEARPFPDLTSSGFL
A3G deaminase: inhibitors of human APOBEC3G DNA deaminase; recombinant A3G, ssDNA deamination FAM/TAMRA fluorescence; inhibition, % at 20 µM; 330,000 compounds, 0.28% hits;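 active means inhibition of at least 40% at 20 µM, with no more than 30% in the related APOBEC3A deaminase screen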
A3A deaminase: inhibitors of human APOBEC3A DNA deaminase; P31941; recombinant A3A, FAM/TAMRA ssDNA deamination fluorescence; inhibition, % at 20 µM; 330,000 compounds, 0.41% hits; AID 493011;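 active means at least 40% inhibition at 20 µM here, with at most 30% in a related deaminase screen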
NTR1 ag: activates human neurotensin receptor 1; 330,000 compounds, 0.17% hits; activation, % at 20 µM; P30989; NTR1-U2OS beta-arrestin-GFP spot imaging, agonist mode;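 active means activation at or above 40% of the spot to cytoplasm intensity ratio, with at least 20 cells analyzed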
AHR act cf: human AHR activation, confirmation. shares compounds with AHR act. human cells, AHR-responsive luciferase reporter, luminescence. activation, % at 9 µM. 2,300 compounds, 87% hits. AID 2845; in the data active means activation above about 49%;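 further: HepG2 hepatoma cells carrying a DRE-driven firefly luciferase reporter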
PXR counter: PXR activation, counter-screen for AHR activators; shares compounds with AHR act; cell-based PXR reporter, luciferase luminescence; activation, % at 11.6 µM; 2,300 compounds, 88% hits; AID 434939; in the data active means activation above about 11%;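 further: human hepatoma DPX-2 cells expressing full-length human PXR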
Each line names hits and unclear results; the compound was inactive in the other large screens (follow-up assays come after a bar, where shown). In the library only some 3.2% were active in any assay of this set; here they are far more common.

CCOC(=O)Cn1c2c(c(=N)c3c1CCC3)CCCC2	none
COc1ccc(/C=N/Nc2cc(C)nc(N3CCOCC3)n2)cc1	none
CCn1c(-c2ccc(N)cc2)nc2ccccc21	none
CCN(CC)C(=O)c1sc2nc(-c3ccccn3)[nH]c(=O)c2c1C	AHR act 83 | AHR act cf inactive | PXR counter 52
COc1ccccc1-c1nnc(NC(=O)C(C)C)s1	AHR act 84 | AHR act cf 123 | PXR counter 16
COc1cc(N(C)C)c([N+](=O)[O-])cc1C(=O)N1CCOCC1	none
Cc1ccccc1NC(=O)CSCc1cc(=O)n2ccsc2n1	none
COc1cccc(-c2sc3ccc(OC)cc3c2C#CC2(O)CCCCC2)c1	none
O=C(Nc1ccccc1)c1cc([N+](=O)[O-])ccc1Cl	AHR act 88 | AHR act cf 95 | PXR counter 14
Cc1ccc(-n2ncc3c2CC(C)(C)CC3NC(=O)CCc2cccnc2)cc1 (configuration not stated)	none (no result: AHR act)
COc1cccc(C(=O)NC(=S)Nc2ccc3c4c(cccc24)CC3)c1	AHR act 66.7
c1ccc2c(c1)CCN(c1nc3cc4c(cc3s1)OCO4)C2	AHR act 103.2 | AHR act cf inactive | PXR counter 34.7
CCOc1ccc(/C=N/NC(=O)c2cc3c(OC)cc(OC)cc3[nH]2)cc1OC	AHR act 84.9 | AHR act cf 86.1 | PXR counter 21.0
COc1ccc(Nc2nc(NCCO)nc(N3CCCC3)n2)cc1	none
O=C(Nc1cccc(S(=O)(=O)N2CCCCCC2)c1)c1ccc2c(c1)OCO2	AHR act 82 | AHR act cf 62 | PXR counter 164
O=C(Nc1ccc(F)cc1)c1ccc(=O)[nH]n1	none
N/N=C(/Cc1nc2ccccc2[nH]1)c1ccc([N+](=O)[O-])cc1	none
O=C(CN1C(=O)NC2(CCCCC2)C1=O)N1CCN(S(=O)(=O)/C=C/c2ccccc2)CC1	none
O=[N+]([O-])c1cc(-c2n[nH]c(-c3ccccc3)n2)cc([N+](=O)[O-])c1	none
COc1ccc(-c2[nH]c(-c3ccc(C)cc3)nc2SCC(=O)NCc2ccco2)cc1OC	AHR act 120.6 | AHR act cf 84.8 | PXR counter 12.4
Fc1ccc(-c2cnn3c(-c4ccncc4)ccnc23)cc1	AHR act 135 | AHR act cf inactive | PXR counter 27
COc1ccc(C(=O)c2c3ccccc3[n+]([O-])n2CCC(N)=O)cc1	none
COc1ccc(OCC(=O)NC(=S)Nc2ccc3c4c(cccc24)CC3)cc1	none
CC(=O)n1cc([C@H]2C=C(C(=O)NCc3ccccc3)O[C@@H](OCCCCO)C2)c2ccccc21	AHR act 87 | AHR act cf 106 | PXR counter 61
CCCC(=O)Nc1nc(C)c(-c2csc(Nc3ccccc3OC)n2)s1	AHR act 79 | AHR act cf 101 | PXR counter 34
O=C(Nc1ccc(Br)cc1F)c1cccnc1	AHR act 126 | AHR act cf 60 | PXR counter 26
C#CCNC(=O)C1=C[C@H](c2csc3ccccc23)C[C@H](OCCCCO)O1	none
O=C(N/N=C/c1ccc(O)cc1)c1ccc(COc2cc(Cl)ccc2Cl)o1	AHR act 115 | AHR act cf 83 | PXR counter 28
O=C(CN1C(=O)NC2(CCCc3ccccc32)C1=O)NCc1ccc(Cl)cc1Cl (configuration not stated)	none
CCCc1c(C(=O)Nc2ccc(F)cc2F)cnn1-c1ccccc1	AHR act 83 | AHR act cf 91 | PXR counter 71
CCC(=O)Nc1cc(OC)c(NC(=O)c2ccccc2)cc1OC	AHR act 82 | AHR act cf 109
NNC(=O)c1cc(-c2ccc(O)cc2)nc2ccc(Br)cc12	AHR act 81 | AHR act cf inactive | PXR counter inactive
CC(NC(=O)CNC(=O)c1ccccc1F)c1ccc(-n2ccnc2)cc1 (configuration not stated)	none
Cn1ccc2cc3c(cc21)CCN3C(=O)Nc1cccnc1	AHR act 117.6 | AHR act cf 83.0 | PXR counter 30.6
COc1ccc(NC(C)=O)cc1NC(=O)c1ccc2ccccc2c1	AHR act 74
O=[N+]([O-])c1ccc2[nH]c(O)c(N=Nc3ccc(F)cc3)c2c1	none
O=C(Nc1ccccn1)c1ccc2ccccc2c1O	AHR act 151 | AHR act cf 152 | PXR counter 16
CCCCNC(=S)N(C)/N=C/c1ccc2c(c1)OCO2	AHR act 159.5 | AHR act cf 68.0 | PXR counter 26.0
